The values that follow come from PubChem BioAssay (EPA / NIEHS).

Experiment [1] can be described thus: ATG_CRE_CIS: Attagene CIS-FACTORIAL HepG2 Assay for human cAMP Responsive Element (CRE) binding protein 3 (AID 2282926). As to conditions: HepG2 CRE cis-reporter, Attagene multiplexed mRNA; actives raise or lower the signal. Put shortly: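 Readout: fluorescently labelled reporter transcripts resolved by capillary electrophoresis after RT-PCR, taken 24 h post-dosing in transfected HepG2. Endogenous transcription factor activity drives each cis-element reporter; gain or loss of signal fitted relative to DMSO control.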

Experiment [2] has as its target CCAAT/enhancer-binding protein beta (Homo sapiens) (UniProt P17676). Description: ATG_C_EBP_CIS: Attagene CIS-FACTORIAL HepG2 Assay for human CCAAT/Enhancer Binding Protein (C/EBP) beta (AID 2282927). As to conditions: HepG2 Attagene cis-factorial transcription factor reporter; actives raise or lower the signal. Put shortly: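 HepG2, transient MRTU transfection, 24 h treatment. RT-PCR plus CE fluorescence; DMSO negative control, bidirectional fit.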

The nature of experiment [3]: ATG_CMV_CIS: Attagene CIS-FACTORIAL HepG2 Assay for human CMV (Internal Marker) (AID 2282928).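 Note: endpoint acts as a background internal control marker rather than a target.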 As to conditions: HepG2 CMV promoter reporter, transcription factor profiling; actives raise or lower the signal. A digest of the protocol: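 24 h chemical treatment, HepG2 with transient multi-reporter transfection; RNA → oligo(dT) RT → PCR → 6-FAM extension → HpaI digest → CE fluorescence. Bidirectional fit, DMSO negative control.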

Experiment [4] can be described thus: ATG_DR4_LXR_CIS: Attagene CIS-FACTORIAL HepG2 Assay for human Liver X Receptor (LXR), DR4 submotif (AID 2282929). As to conditions: HepG2 Attagene DR4 cis-reporter, mRNA transcription; actives raise or lower the signal. Put shortly: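 Total RNA from 24 h-treated, MRTU-transfected HepG2 cells underwent reverse transcription, PCR, fluorescent primer extension and restriction digestion before capillary electrophoresis. Both increases and decreases in reporter signal were fitted against DMSO.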

The nature of experiment [5]: ATG_AP_1_CIS: Attagene CIS-FACTORIAL HepG2 Assay for human Activator Protein 1 (AP-1) (AID 2282931). The following applies: HepG2 Attagene cis-factorial AP-1 reporter mRNA; actives raise or lower the signal. A digest of the protocol:
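HepG2, transient cis-reporter transfection; 24 h; readout RT-PCR/CE fluorescence; DMSO baseline, gain and loss fitted.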

The nature of experiment [6]: ATG_BRE_CIS: Attagene CIS-FACTORIAL HepG2 Assay for human Bone Morphogenetic Protein (BMP) Response Element (BRE) (AID 2282933). The following applies: HepG2 BMP response element reporter, Attagene transcription factor profiling; actives raise or lower the signal. Put shortly: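 Multiplexed cis-reporter assay, HepG2, 24 h exposure. mRNA from reporter units quantified via RT-PCR/CE; DMSO baseline; bidirectional curve fit.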

In experiment [7] the target is Retinoic acid receptor alpha (Homo sapiens) (UniProt P10276). Description: ATG_DR5_RAR_CIS: Attagene CIS-FACTORIAL HepG2 Assay for human Retinoic Acid Receptor Alpha (RARE), DR5 submotif (AID 2282934).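 For AC50: reporter responds to endogenous RAR alpha beta and gamma in HepG2 not RARA alone.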 The following applies: HepG2 Attagene cis-factorial RARE DR5 reporter, mRNA; actives raise or lower the signal. Put shortly:
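After 24 h of chemical exposure, transiently transfected HepG2 cells were lysed for total RNA; the DR5-regulated reporter transcript was quantified via RT-PCR and capillary electrophoresis, with activity fitted bidirectionally against DMSO.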

Experiment [8] is described as follows: ATG_AP_2_CIS: Attagene CIS-FACTORIAL HepG2 Assay for human Activator Protein 2 (AP-2) (AID 2282932). As to conditions: HepG2 AP-2 cis-reporter, Attagene transcription factor profiling; actives raise or lower the signal. Put shortly:
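Read-out: fluorescent reporter mRNA via RT-PCR and capillary electrophoresis, 24 h post-dose in transiently transfected HepG2. Endogenous factors drive cis-promoter reporters; gain or loss of signal fitted bidirectionally against DMSO.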

The target of experiment [9] is Aryl hydrocarbon receptor (Homo sapiens) (UniProt P35869). As to the kind of experiment: ATG_Ahr_CIS: Attagene CIS-FACTORIAL HepG2 Assay for human Aryl Hydrocarbon Receptor (Ahr) (AID 2282930). As to conditions: HepG2 AhR cis-factorial reporter transcription; actives raise or lower the signal. Put shortly: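 Endogenous factor activity is tracked through cis-promoter reporter units transfected into HepG2 cells. Transcript levels at 24 h are read by fluorescent RT-PCR and capillary electrophoresis, with activity in either direction scored relative to DMSO.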
Sequence of Aryl hydrocarbon receptor (Homo sapiens) (P35869 whole entry, looked up): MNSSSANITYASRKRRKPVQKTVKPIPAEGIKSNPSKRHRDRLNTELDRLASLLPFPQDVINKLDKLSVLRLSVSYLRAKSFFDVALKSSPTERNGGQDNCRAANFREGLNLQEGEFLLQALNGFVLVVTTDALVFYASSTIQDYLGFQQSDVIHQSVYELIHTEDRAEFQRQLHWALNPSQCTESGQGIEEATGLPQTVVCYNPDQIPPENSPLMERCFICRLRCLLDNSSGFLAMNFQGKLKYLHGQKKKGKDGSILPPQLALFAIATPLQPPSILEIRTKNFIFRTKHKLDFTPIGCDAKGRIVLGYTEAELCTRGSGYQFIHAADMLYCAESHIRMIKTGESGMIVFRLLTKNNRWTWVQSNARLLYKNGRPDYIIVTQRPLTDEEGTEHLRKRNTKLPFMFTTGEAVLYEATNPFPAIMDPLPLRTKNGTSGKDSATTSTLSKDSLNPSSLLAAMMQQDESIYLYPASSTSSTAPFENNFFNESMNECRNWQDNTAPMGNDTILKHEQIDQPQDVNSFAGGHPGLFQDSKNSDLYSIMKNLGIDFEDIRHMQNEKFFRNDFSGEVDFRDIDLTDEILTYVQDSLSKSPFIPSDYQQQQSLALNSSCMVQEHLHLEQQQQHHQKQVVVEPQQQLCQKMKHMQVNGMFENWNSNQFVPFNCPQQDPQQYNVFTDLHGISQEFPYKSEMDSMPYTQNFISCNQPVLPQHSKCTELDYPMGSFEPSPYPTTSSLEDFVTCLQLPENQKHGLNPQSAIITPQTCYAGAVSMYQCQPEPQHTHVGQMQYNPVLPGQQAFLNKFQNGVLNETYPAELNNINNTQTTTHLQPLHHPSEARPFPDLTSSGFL

The source made the active and inactive calls. Rule for the calls: active = hit-call score of the fitted dose curve at least 0.9, where 1 is the maximum; inactive = score below 0.9.

Sequence of Retinoic acid receptor alpha (Homo sapiens) (P10276 whole entry, looked up): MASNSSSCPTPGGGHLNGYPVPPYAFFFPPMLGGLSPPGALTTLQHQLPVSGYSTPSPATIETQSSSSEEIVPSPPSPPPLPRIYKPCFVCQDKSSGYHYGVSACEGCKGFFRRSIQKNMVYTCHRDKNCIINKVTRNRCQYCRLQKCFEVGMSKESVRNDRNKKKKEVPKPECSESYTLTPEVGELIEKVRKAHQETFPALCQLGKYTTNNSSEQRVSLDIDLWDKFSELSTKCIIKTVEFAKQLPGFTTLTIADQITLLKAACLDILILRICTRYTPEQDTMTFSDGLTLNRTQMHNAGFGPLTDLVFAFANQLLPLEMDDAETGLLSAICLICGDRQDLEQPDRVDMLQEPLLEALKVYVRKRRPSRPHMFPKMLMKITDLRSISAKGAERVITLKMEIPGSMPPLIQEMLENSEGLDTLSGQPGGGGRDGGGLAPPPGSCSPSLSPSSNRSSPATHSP
Sequence of CCAAT/enhancer-binding protein beta (Homo sapiens) (P17676 whole entry, looked up): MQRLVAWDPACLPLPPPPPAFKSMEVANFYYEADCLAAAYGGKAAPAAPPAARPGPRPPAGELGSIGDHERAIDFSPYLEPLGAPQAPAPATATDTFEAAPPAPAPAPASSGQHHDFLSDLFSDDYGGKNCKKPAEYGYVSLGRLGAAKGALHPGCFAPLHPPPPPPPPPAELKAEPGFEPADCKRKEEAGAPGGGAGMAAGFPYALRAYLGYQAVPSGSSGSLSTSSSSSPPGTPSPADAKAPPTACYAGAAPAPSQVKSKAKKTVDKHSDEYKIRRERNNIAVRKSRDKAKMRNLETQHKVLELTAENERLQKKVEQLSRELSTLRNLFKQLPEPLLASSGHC

Take `CCCCCCCCCCCCOCCOS(=O)(=O)O`: the compound was called inactive in experiment [1], in experiment [2], in [3], in experiment [4], in experiment [5] and in experiment [6]. For the same compound, the result in [7] was inactive.
For `CC(O)CN` (configuration not stated), the result in experiment [1], in experiment [2], in [3], in experiment [4], in [5] and in [8] was inactive. The compound was called inactive in experiment [6] and in experiment [7].
Turning to `CC(C)=CC(=O)O`, the compound was classed as inactive in [1], in experiment [2], in experiment [3], in experiment [4], in [5] and in experiment [8]. Besides, the call in [6] was inactive.
As for `CCCc1ccc(O)cc1`, the outcome in experiment [1], in experiment [2], in [3], in [5], in experiment [8] and in experiment [6] was inactive. Further, the call in [7] was inactive. The concentration at half-maximal activity (AC50) (usually the midpoint of the concentration-response curve, whichever way the signal moves) in experiment [4] was 70.5 µM (active).
With `CCCO[Si](OCCC)(OCCC)OCCC`, the outcome in [1], in [2], in experiment [3], in [4], in [8] and in experiment [6] was inactive.
As to `CCCCCCCCOC(=O)c1ccc(O)cc1`, the compound was classed as inactive in experiment [1], in [2], in [3], in experiment [4], in [5] and in experiment [8]. The outcome in experiment [6] and in experiment [7] was inactive.
Take `CCCCCC1CCC(=O)O1` (configuration not stated): the result in experiment [1], in [2], in experiment [3], in [4], in experiment [5] and in experiment [8] was inactive. The outcome in experiment [6] was inactive.
On to `CCC(=O)OCC=Cc1ccccc1`, for which the result in [1], in experiment [2], in experiment [3], in experiment [4], in [5] and in experiment [8] was inactive. Besides, the compound was classed as inactive in experiment [6].
For the compound `CC(C)(C)C1CCC(O)CC1` (configuration not stated), the outcome in experiment [1], in experiment [2], in experiment [3], in experiment [4], in experiment [5] and in experiment [6] was inactive. Further, the compound was classed as inactive in experiment [7].
On to `CCC(C)(C)C1CCC(=O)CC1`, for which the call in experiment [1], in experiment [2], in [3], in [4], in experiment [5] and in [8] was inactive. In addition, the compound was classed as inactive in [6] and in experiment [7].
For `CC(O)CNCC(C)O` (configuration not stated), the compound was called inactive in experiment [1], in [2], in [3], in experiment [4], in [5] and in experiment [8]. The compound was called inactive in experiment [6].
With `O=C(O)c1ccccc1O`, the result in [1], in [2], in [3], in experiment [4], in experiment [5] and in experiment [8] was inactive. Besides, the result in experiment [6] and in experiment [7] was inactive.
Regarding `CC1=CCC(C(C)(C)O)CC1` (configuration not stated), the compound was classed as inactive in experiment [1], in [2], in [3], in [4], in [5] and in [8]. Also, in experiment [6], the outcome was inactive.
On to `CC1=CC[C@@H](C(C)(C)O)CC1`, for which the call in experiment [1], in [2], in [3], in experiment [4], in [8] and in experiment [6] was inactive.
Take `CC/C=C\CCOC(=O)C(C)C`: the compound was classed as inactive in experiment [1], in [2], in [3], in [4], in experiment [5] and in [8]. For the same compound, the call in experiment [6] and in experiment [7] was inactive.
For `CCC(C)COC(=O)CC(C)C` (configuration not stated), the result in experiment [1], in experiment [2], in experiment [3], in [4], in [5] and in experiment [8] was inactive. In addition, the result in [6] and in experiment [7] was inactive.
For the compound `OC[C@H]1O[C@@H](O[C@H]2[C@H](O)[C@@H](O)[C@H](O)O[C@@H]2CO)[C@H](O)[C@@H](O)[C@H]1O`, the compound was called inactive in experiment [1], in experiment [2], in [3], in experiment [4], in experiment [5] and in [8]. Also, the outcome in experiment [6] and in experiment [7] was inactive.
In the case of `CCCCCCCCCCOC(=O)c1ccccc1C(=O)OCCCCCCCC`, the outcome in experiment [1], in experiment [2], in [3], in [9], in [5] and in [8] was inactive. Further, in experiment [6], the result was inactive.
Regarding `CC1=CC[C@@H]2C[C@H]1C2(C)C`, the result in [1], in experiment [2], in experiment [3], in [8], in experiment [6] and in experiment [7] was inactive.
For the compound `C=C(C)C(=O)OCCOCCOC(=O)C(=C)C`, the compound was classed as inactive in [1], in [2], in experiment [3], in [9], in experiment [5] and in experiment [8]. For the same compound, the compound was classed as inactive in [6].
`CCCCCCCCCCCCS`: the compound was classed as inactive in experiment [1], in [3], in experiment [9] and in [6]. For the same compound, the concentration at half-maximal activity (AC50) in experiment [2] is 24.2 µM (active); in experiment [5] it was 48.8 µM (active); in experiment [7], 9.11 µM (active).
Regarding `CCCCCCCCCCCCOC(C)=O`, the compound was classed as inactive in experiment [1], in experiment [2], in experiment [3], in experiment [9], in [5] and in [6]. Also, the outcome in experiment [7] was inactive.
On to `COC(=O)C(C)Oc1ccc(Oc2ncc(C(F)(F)F)cc2Cl)cc1` (configuration not stated), for which the compound was classed as inactive in experiment [1], in experiment [2], in [3] and in experiment [5]. For the same compound, the AC50 in experiment [6] is 149 µM (active).
On to `CC(=O)OCC=C(C)CCC=C(C)CCC=C(C)C`, for which the compound was called inactive in [1], in experiment [2], in [6] and in [7]. For the same compound, the AC50 in [3] was 63.2 µM (active); in experiment [8] it was 145 µM (active).
As for `C[N+](C)(C)CCO`, the call in experiment [1], in [2], in experiment [3], in experiment [4] and in experiment [6] was inactive.
Turning to `CC(C)(C)c1cc(CCC(=O)OCCSCCOC(=O)CCc2cc(C(C)(C)C)c(O)c(C(C)(C)C)c2)cc(C(C)(C)C)c1O`, the call in [1], in [2], in experiment [3], in [9], in experiment [5] and in [8] was inactive. In [6], the call was inactive.
On to `CCCCCCCCCC(=O)OCC`, for which the AC50 in experiment [1] was 92.2 µM (active); in experiment [9] it was 58.8 µM (active); in experiment [7] it was 63.2 µM (active). Moreover, the result in experiment [2], in experiment [3] and in experiment [6] was inactive.
Consider `CCn1cc(C(=O)O)c(=O)c2ccc(C)nc21`, for which the call in experiment [1], in experiment [2], in experiment [3], in experiment [5], in [8] and in experiment [6] was inactive. Besides, the compound was called inactive in [7].
On to `CC(=O)Nc1cc(S(=O)(=O)O)cc2cc(S(=O)(=O)O)c(N=Nc3ccccc3)c(O)c12`, for which the outcome in experiment [1], in experiment [2], in experiment [3], in experiment [4], in experiment [8] and in experiment [6] was inactive. Also, the result in experiment [7] was inactive.
